Bioassay records as filed in PubChem BioAssay.
An excerpt weighted towards active compounds, which were near 3.2% of everything screened.
AHR activator – human AHR activation; AHR-responsive luciferase reporter cells, luminescence; activation, % at 5 µM; actives 2.5% (n = 320,000); AID 2796; in the data active = activation above about 47%;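 also: 0% = vehicle wells and 100% = reference agonist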
NTR1 agonist – agonists of human neurotensin receptor NTR1 | NTR1-U2OS beta-arrestin-GFP spot imaging, agonist mode | actives 0.17% (n = 330,000) | activation, % at 20 µM;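 active = activation at or above 40% of the spot to cytoplasm intensity ratio, with at least 20 cells analyzed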;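 also: 0% = DMSO without peptide and 100% = 100 nM NTR1 peptide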
A3G deaminase – inhibitors of human APOBEC3G DNA deaminase; Q9HC16; recombinant A3G, ssDNA deamination FAM/TAMRA fluorescence; inhibition, % at 20 µM; actives 0.28% (n = 330,000);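 active = inhibition of at least 40% at 20 µM, with no more than 30% in the related APOBEC3A deaminase screen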;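 also: plate controls were DMSO wells with A3G for no effect and wells lacking A3G enzyme for full effect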
Target sequence (Q9HC16 whole entry, looked up): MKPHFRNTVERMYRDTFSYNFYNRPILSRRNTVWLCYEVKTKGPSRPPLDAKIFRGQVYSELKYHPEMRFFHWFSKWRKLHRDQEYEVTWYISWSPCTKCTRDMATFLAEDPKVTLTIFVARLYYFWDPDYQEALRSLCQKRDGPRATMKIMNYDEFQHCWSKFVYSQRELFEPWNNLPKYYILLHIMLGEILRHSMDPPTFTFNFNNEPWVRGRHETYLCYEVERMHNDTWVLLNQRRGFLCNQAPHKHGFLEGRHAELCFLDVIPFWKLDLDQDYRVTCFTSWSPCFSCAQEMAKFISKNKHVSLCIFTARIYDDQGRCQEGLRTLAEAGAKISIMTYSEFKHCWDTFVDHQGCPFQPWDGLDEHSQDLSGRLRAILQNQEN
A3A deaminase – inhibitors of human APOBEC3A DNA deaminase; AID 493011; inhibition, % at 20 µM; actives 0.41% (n = 330,000); recombinant A3A, FAM/TAMRA ssDNA deamination fluorescence;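 active = at least 40% inhibition at 20 µM here, with at most 30% in a related deaminase screen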;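 also: plate controls were A3A with DMSO for no effect and wells lacking A3A enzyme for full effect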
Target sequence (P31941 whole entry, looked up): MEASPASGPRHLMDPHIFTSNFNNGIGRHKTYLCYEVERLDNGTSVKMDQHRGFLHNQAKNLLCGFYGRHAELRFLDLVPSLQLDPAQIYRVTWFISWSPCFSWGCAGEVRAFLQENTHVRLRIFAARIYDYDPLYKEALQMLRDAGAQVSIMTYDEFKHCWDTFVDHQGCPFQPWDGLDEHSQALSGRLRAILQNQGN
AHR act cf – confirmation of human aryl hydrocarbon receptor activators; shares compounds with AHR activator; AID 2845; human cells, AHR-responsive luciferase reporter, luminescence; actives 87% (n = 2,300); activation, % at 9 µM; in the data active = activation above about 49%;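 also: HepG2 hepatoma cells carrying a DRE-driven firefly luciferase reporter; 0% = vehicle wells and 100% = reference agonist wells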
PXR counter – activates human PXR in AHR activator counter-screen | shares compounds with AHR activator | cell-based PXR reporter, luciferase luminescence | activation, % at 11.6 µM | actives 88% (n = 2,300) | AID 434939; in the data active = activation above about 11%;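 also: human hepatoma DPX-2 cells expressing full-length human PXR; 0% = DMSO and 100% = reference agonist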
Starred values were filed as active, the others as inactive; · = no result given.

SMILES	AHR activator	NTR1 agonist	A3G deaminase	A3A deaminase	AHR act cf	PXR counter
CC12CN(C(=O)c3ccccc3Br)CC(C)(CN(C(=O)c3ccccc3Br)C1)C2=O	-1	1	-4	1	·	·
Cc1cc(NC(=O)CSc2cn(CC(=O)N(C(C)C)C(C)C)c3ccccc23)no1	0	2	-4	-3	·	·
Cc1ccccc1Cn1cnc2c(cnn2C(C)(C)C)c1=O	0	-1	-4	-3	·	·
Cc1cc(N)n2ncc(-c3cccc(Br)c3)c2n1	93*	3	-5	-5	125*	34*
CCCN1Cc2cccc(C(=O)NCc3ccc4c(c3)OCO4)c2C1=O	80*	5	-3	3	50*	141*
O=c1c2ccccc2nc(-c2ccco2)n1CCCn1ccnc1	83*	-1	-2	1	103*	23*
Cc1cc(Br)ccc1NC(=O)CN(C)C(=O)c1cc([N+](=O)[O-])ccc1N1CCOCC1	92*	-2	-4	22	84*	53*
S=c1[nH]nc(-c2cccnc2)n1C1CCCCC1	2	2	8	-1	·	·
CC(=O)Nc1nc(-c2ccccc2)nc(C)c1C(C)=O	80*	2	-6	-2	105*	24*
COc1ccccc1NC(=O)c1sc2nc(-c3ccco3)ccc2c1N	106*	1	1	1	95*	21*
CCOC(=O)Cc1csc(SCn2nnc3ccccc3c2=O)n1	2	2	-4	-3	·	·
CC(C)c1ccc(NC(=O)CCN2C(=O)[C@@H]3Cc4ccccc4CN3C2=O)cc1	89*	0	-10	-4	1	97*
NS(=O)(=O)c1ccc(N/N=C/C=C/c2ccccc2[N+](=O)[O-])cc1	82*	2	-10	-4	6	25*
O=c1[nH]c(CSc2nc3ccccc3[nH]2)nc2c1cnn2-c1ccccc1	1	3	0	2	·	·
Cc1ccc(C)c(-n2c(N)c(C(N)=O)sc2=S)c1	-1	0	0	1	·	·
CC(C)(C)c1cc(NCCCn2ccnc2)n2ncc(-c3ccccc3)c2n1	15	9	-2	3	·	·
NC(=O)N/N=C/c1sc(N2CCCCC2)nc1-c1cccs1	21	4	-2	1	·	·
O=C(CC1Nc2ccccc2NC1=O)Nc1ccc2c(c1)OCO2 (configuration not stated)	153*	0	-6	-2	137*	24*
CC(C)Cn1c(/C=C/c2ccccc2)nc2ccccc21	84*	1	-10	-3	119*	68*
COc1cc(-c2nc(-c3ccc(Br)o3)no2)cc(OC)c1OC	91*	-1	-5	-3	84*	14*
CCc1cc2cc(OC)ccc2nc1SCC(=O)NNC(=O)c1ccco1	82*	3	-8	-7	16	14*
CN1CCN(CCCNC(=O)c2cc3c(-c4ccc(Cl)cc4)nn(C)c3s2)CC1	98*	4	-5	-2	102*	·
Brc1cccc(-c2nnc(-c3ccccc3)o2)c1	121*	5	1	2	134*	28*
Cc1nn(CC(=O)Nc2ccc(C(=O)N3CCCC3)cc2)c(=O)c2ccccc12	86*	-1	2	3	5	5
Cc1ccc(OCC(=O)c2cc(C)n(-c3cc(C)on3)c2C)c([N+](=O)[O-])n1	·	0	5	2	·	·
SMILES	AHR activator	NTR1 agonist	A3G deaminase	A3A deaminase	AHR act cf	PXR counter
COc1ccc(C2/C(=C(/O)c3ccc(C)cc3)C(=O)C(=O)N2C)c(OC)c1 (configuration not stated)	25	1	-4	-9	·	·
CCCc1cc(=O)oc2cc(C)cc(OC(C)C(=O)NCC(O)c3ccccc3)c12 (configuration not stated)	3	1	-4	-2	·	·
CCNC(=O)/C(C#N)=C/c1c(N2CCN(c3ccccc3)CC2)nc2c(C)cccn2c1=O	80*	7	-3	-1	69*	19*
CCc1cccc2sc(NC(=O)C3CC3)nc12	91*	0	2	-2	119*	13*
CC(C)Sc1nnc(NC(=O)c2ccc3c(c2)OCO3)s1	110*	3	-6	-2	47	27*
O=C(N/N=C/c1cccc([N+](=O)[O-])c1)c1cc(-c2ccc3c(c2)OCO3)n[nH]1	20	-1	3	8	·	·
COc1ccc(C)cc1S(=O)(=O)N1CCCC(C(=O)N2CCN(c3ccccc3F)CC2)C1 (configuration not stated)	10	0	16	2	·	·
Cc1nc(N2CCN(c3ccccc3)CC2)nc2c1C(=O)CC(C)C2 (configuration not stated)	92*	2	-6	0	62*	13*
COc1ccccc1C(=O)Nc1ccc2c(C)cc(=O)oc2c1	98*	-1	-4	-1	98*	41*
COc1ccc(Nc2nc(-c3ccccc3)nc3ccccc23)c(OC)c1	28	12	-7	-3	·	·
Cc1ccc(C)c(N2CCN(C(=O)C3CCCN(c4ncnc5c4nc4n5CCCCC4)C3)CC2)c1 (configuration not stated)	-2	20	-1	0	·	·
S=c1nc(COc2ccccc2)[nH]c2ccccc12	124*	3	-1	-1	125*	14*
C=CCN(CC=C)CCCOc1ccc(Br)cc1Cl	4	-2	-2	-2	·	·
Cc1cc(C)c2c(C)c(C(=O)NCc3ccncc3)oc2c1	83*	0	-1	-2	73*	24*
O=C(Cn1nc(CNc2ccc(Cl)cc2)[n+]2c1CCCCC2)c1ccc(Br)cc1	100*	-3	-9	-1	8	24*
c1ccc(N2CCN(c3nc4ccccc4n4cnnc34)CC2)cc1	39	6	-10	-4	·	·
CC(=O)Oc1ccc(-c2csc(Nc3cccc(C)n3)n2)cc1	14	16	-7	-5	·	·
CCNC(=S)N1CCN(CCN2C(=O)c3cccc4cccc(c34)C2=O)CC1	-2	2	-7	3	·	·
Cn1ncc2c(Nc3ccc(Br)cc3)nc(Nc3ccc(Br)cc3)nc21	112*	31	-5	-3	104*	13*
CCOC(=O)N1CCN(C(=O)CSc2nc3c([nH]c4ccccc43)c(=O)n2CC)CC1	101*	2	-9	0	94*	54*
O=C(c1cn(-c2ccc(Cl)c(Cl)c2)nn1)C1CC1	84*	1	-5	1	125*	29*
COc1cc(/C=C(\NC(C)=O)C(=O)N2CCCCC2)ccc1OC(C)=O	-1	0	-6	1	·	·
N=c1n(CC(=O)c2ccc([N+](=O)[O-])cc2)c2ccccc2n1Cc1ccccc1	2	1	-4	3	·	·
COc1ccc(-c2[nH]ncc2/C=N\NS(=O)(=O)c2ccccc2)cc1OC	92*	0	0	1	33	24*
Cc1nc2ccc(S(=O)(=O)Nc3cccc(-c4nc5cccnc5s4)c3)cc2s1	14	2	-2	-1	·	·
CCCN(C(=O)COC(=O)CNC(=O)c1ccc2ccccc2c1)c1c(N)n(Cc2ccccc2)c(=O)[nH]c1=O	1	-1	-6	-1	·	·
